The values below come from article PMC5700166.

The assay addresses T1, GST-Ap-NF-kB RHD (Exaiptasia pallida (Aiptasia), UniProt A0A913YAJ5 2-422).
T1 sequence: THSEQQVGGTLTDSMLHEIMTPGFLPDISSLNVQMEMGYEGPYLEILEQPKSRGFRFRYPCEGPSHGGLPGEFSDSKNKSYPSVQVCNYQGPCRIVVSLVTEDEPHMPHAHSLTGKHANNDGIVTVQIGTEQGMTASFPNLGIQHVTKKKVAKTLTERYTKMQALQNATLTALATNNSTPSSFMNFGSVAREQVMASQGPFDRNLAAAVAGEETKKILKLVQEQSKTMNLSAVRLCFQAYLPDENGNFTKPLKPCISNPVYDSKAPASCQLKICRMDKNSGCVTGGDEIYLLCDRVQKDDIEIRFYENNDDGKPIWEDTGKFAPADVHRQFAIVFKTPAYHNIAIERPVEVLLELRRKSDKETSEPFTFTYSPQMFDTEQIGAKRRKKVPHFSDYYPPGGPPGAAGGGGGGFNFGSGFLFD
Briefly: protein-binding microarray (PBM); PBM: ~300 nM protein, 6 mM HEPES pH 7.8, 80 mM KCl, 0.5 mM EDTA, 0.5 mM EGTA, 6% glycerol, 35 ng/ul poly-dIdC, 1% milk, 1 h, room temperature; Ap Aiptasia and Nv Nematostella (sea anemones) / Co Capsaspora / Aq Amphimedon (sponge) / Dm Drosophila / Hu human; RHD is the Rel homology domain; high values mean tight binding. Particulars: dsDNA, one strand shown.
For “CCGATTAACATCAACATTCCCCCTGATGTTAATCGGGTCTTGATTCGCTTGACGCTGCTG”, the binding signal was determined as 7.55 z-score. In turn, “CCGATTAACATCAACAATTTCCCTGATGTTAATCGGGTCTTGATTCGCTTGACGCTGCTG” had a binding signal of 3.9 z-score. To “CCGATTAACATCAAAAAACCCCTTGATGTTAATCGGGTCTTGATTCGCTTGACGCTGCTG” belongs 8.1 z-score; to “CCGATTAACATCACGGGGATTTCTGATGTTAATCGGGTCTTGATTCGCTTGACGCTGCTG”, 9.25 z-score; to “CCGATTAACATCACTTTTTCCCCTGATGTTAATCGGGTCTTGATTCGCTTGACGCTGCTG”, 6.12 z-score. Then “CCGATTAACATCAGCGGGAATCCTGATGTTAATCGGGTCTTGATTCGCTTGACGCTGCTG”, with 2.44 z-score; and “CCGATTAACATCAGATTTTCCCATGATGTTAATCGGGTCTTGATTCGCTTGACGCTGCTG”, with 3.85 z-score; and “CCGATTAACATCACCCTGGGAAATGATGTTAATCGGGTCTTGATTCGCTTGACGCTGCTG”, with 1.68 z-score. To “CCGATTAACATCAGGGGGACTAATGATGTTAATCGGGTCTTGATTCGCTTGACGCTGCTG” belongs 5.06 z-score; to “CCGATTAACATCAAGGGGATCCCTGATGTTAATCGGGTCTTGATTCGCTTGACGCTGCTG”, 9.22 z-score. With “CCGATTAACATCACGGGATTCCCTGATGTTAATCGGGTCTTGATTCGCTTGACGCTGCTG”, the binding signal was 6.4 z-score. To “CCGATTAACATCAGGGGGTTCTATGATGTTAATCGGGTCTTGATTCGCTTGACGCTGCTG” belongs 7.12 z-score. In the case of “CCGATTAACATCAAAAATCCCCTTGATGTTAATCGGGTCTTGATTCGCTTGACGCTGCTG”, the binding signal came to 10.4 z-score. As for “CCGATTAACATCAAAAATACCCTTGATGTTAATCGGGTCTTGATTCGCTTGACGCTGCTG”, the binding signal came out at 5.7 z-score.

Sequence “CCGATTAACATCAAAGCTTCCCCTGATGTTAATCGGGTCTTGATTCGCTTGACGCTGCTG” showed a binding signal of 5.17 z-score. To “CCGATTAACATCAACTTCCCCCCTGATGTTAATCGGGTCTTGATTCGCTTGACGCTGCTG” belongs 7.03 z-score; to “CCGATTAACATCAGAAAATACCCTGATGTTAATCGGGTCTTGATTCGCTTGACGCTGCTG”, 5.86 z-score. “CCGATTAACATCAAAAAGACCCCTGATGTTAATCGGGTCTTGATTCGCTTGACGCTGCTG” showed a binding signal of 4.67 z-score. To “CCGATTAACATCAGGGAATCCCATGATGTTAATCGGGTCTTGATTCGCTTGACGCTGCTG” belongs 5.36 z-score; to “CCGATTAACATCAAGGGGTTTTCTGATGTTAATCGGGTCTTGATTCGCTTGACGCTGCTG”, 7.68 z-score; to “CCGATTAACATCAAAGTCCCGGGTGATGTTAATCGGGTCTTGATTCGCTTGACGCTGCTG”, 4.32 z-score.

In the case of “CCGATTAACATCAGGGACTTTTATGATGTTAATCGGGTCTTGATTCGCTTGACGCTGCTG”, the binding signal was found to be 7.76 z-score. On to “CCGATTAACATCAGGCAACCCCCTGATGTTAATCGGGTCTTGATTCGCTTGACGCTGCTG”, for which the binding signal came out at 5.96 z-score. “CCGATTAACATCAGGGGGGTAACTGATGTTAATCGGGTCTTGATTCGCTTGACGCTGCTG” gave a binding signal of 5.83 z-score.

Consider “CCGATTAACATCAGGGGGGACTATGATGTTAATCGGGTCTTGATTCGCTTGACGCTGCTG”, for which the binding signal was 5.46 z-score. The sequence “CCGATTAACATCAGGGAAAATAATGATGTTAATCGGGTCTTGATTCGCTTGACGCTGCTG” registered a binding signal of 3.42 z-score.
